The target of experiment [1] is Glutathione peroxidase 1 (Homo sapiens) (UniProt P07203). The experiment can be described thus: Primary qHTS Assay for Inhibitors of Recombinant Selenoprotein Glutathione Peroxidase 1 (GPX1) (AID 1845191). Further: nearly all actives have a fitted effect of over 65% in size. In a few lines: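 Recombinant GPX1 (10 nM final) was preincubated with compound for 30 min at room temperature, then reacted with 1 mM GSH, 0.5 mM CHP, 0.5 mM NADPH and 100 nM glutathione reductase; NADPH fluorescence (340/450 nm) was read at 0 and 15 min.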
For orientation: qHTS replaces the single test concentration by a dilution series.

Experiment [2] deals with Phospholipid hydroperoxide glutathione peroxidase GPX4 (Homo sapiens) (UniProt P36969). The experiment can be described thus: Primary qHTS Assay for Inhibitors of Recombinant Selenoprotein Glutathione Peroxidase 4 (GPX4) (AID 1845192). Further: series mostly up to about 50 µM; nearly all actives have a fitted effect of over 65% in size. The gist of the method:
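GR-coupled readout: 100 nM GR, 1 mM GSH, 0.5 mM NADPH; NADPH fluorescence (ex 340/em 450 nm) read at t=0 and after 15 min RT. GPX4 200 nM, preincubated 30 min with compound; substrate 0.5 mM CHP.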

Experiment [3] concerns the target Luciferin 4-monooxygenase (Photinus pyralis) (UniProt P08659). The experiment can be described thus: Primary firefly luciferase (FLuc) qHTS assay for identification of artifact compounds. (AID 1845220). Further: nearly all actives have a fitted effect of over 60% in size. Further: potency means the concentration at half of the fitted maximal effect. In a few lines: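 qHTS, 15 min compound preincubation with substrate (10 uM luciferin, 10 uM ATP) at RT, then 10 nM FLuc; 5 min; luminescence; % inhibition vs no-enzyme/DMSO controls, 4-parameter Hill fit.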

The nature of experiment [4]: Primary fluorescence-based thiol-reactive (MSTI) qHTS assay for identification of artifact compounds. (AID 1845221). Further: nearly all actives have a fitted effect of over 65% in size. Further: potency means the concentration at half of the fitted maximal effect. The gist of the method: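 Thiol-reactive compounds detected by quenching of 4 uM MSTI fluorescence (525/598 nm) after 1 h room-temperature dark incubation in PBS pH 7.4, 2% DMSO. qHTS titration; percent inhibition Hill-fitted against Acetyl-MSTI/MSTI controls.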

Experiment [5] deals with Nanoluciferase (engineered Oplophorus gracilirostris luciferase). The experiment can be described thus: Primary Nanoluciferase (NLuc) qHTS assay for identification of artifact compounds. (AID 1845222). Further: series mostly up to about 54 µM. In a few lines:
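Luminescence read-out of secreted NLuc in S16 cell conditioned medium (1:55); compounds tested with 15 min RT preincubation, then Nano-Glo substrate 1:100, 5 min. % inhibition vs no-enzyme and DMSO controls, 4-parameter Hill fit.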

A number with no mark means an inactive call. Inconclusive results are not listed. The source made the active and inactive calls. The call rests on the fitted dose curve; in most records, active means well fitted curve in the direction sought with a large enough effect; inconclusive means small, poorly fitted or top-dose-only effect, or another doubt; inactive means no such curve, though single readings can be large; an effect the other way counts as inactive or inconclusive.

Chain of Phospholipid hydroperoxide glutathione peroxidase GPX4 (Homo sapiens) (P36969 whole entry, looked up): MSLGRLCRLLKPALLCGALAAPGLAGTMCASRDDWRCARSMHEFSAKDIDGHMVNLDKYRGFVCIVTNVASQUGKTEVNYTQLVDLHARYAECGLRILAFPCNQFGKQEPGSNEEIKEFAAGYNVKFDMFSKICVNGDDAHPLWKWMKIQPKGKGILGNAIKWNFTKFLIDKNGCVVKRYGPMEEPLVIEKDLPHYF
Chain of Glutathione peroxidase 1 (Homo sapiens) (P07203 whole entry, looked up): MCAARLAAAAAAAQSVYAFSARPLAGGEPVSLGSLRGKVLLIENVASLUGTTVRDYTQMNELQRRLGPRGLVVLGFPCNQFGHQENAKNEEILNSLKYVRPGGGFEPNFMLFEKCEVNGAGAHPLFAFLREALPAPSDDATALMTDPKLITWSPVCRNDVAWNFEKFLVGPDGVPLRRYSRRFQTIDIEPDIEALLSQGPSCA

Consider `C=CC(C)(O)CC/C=C(/C)COC(=O)C(C)C1CCC(C)(C=C)O1` (stereo unspecified), for which the Potency result in experiment [1], in experiment [2], in experiment [3] and in experiment [4] was “inactive” each time.

For the molecule `CC(=O)OC/C(=C/C(=O)O)CC[C@@H]1C(C=O)=CC[C@@H]2C(C)(C)CCC[C@@]12C`, the Potency entry in experiment [1], in experiment [2], in experiment [3], in experiment [4] and in experiment [5] was “inactive” each time.

Take `c1ccc(-c2ccc(CNc3nc(-c4ccccn4)nnc3-c3ccccc3)cc2)cc1`: the Potency entry in experiment [1], in experiment [2], in experiment [3] and in experiment [4] was “inactive” throughout.

In the case of `Cc1ccc(-c2ncccn2)c(C(=O)N2C[C@H](COc3ccc(F)cn3)CC[C@H]2C)c1`, the Potency entry in experiment [1], in experiment [2], in experiment [3] and in experiment [4] was “inactive” each time.

Consider `COc1cc(CCC2=NN=C(NC(=O)c3ccc(N4C[C@@H](C)N[C@@H](C)C4)cc3)C2)cc(OC)c1`, for which the Potency entry in experiment [1], in experiment [2], in experiment [3] and in experiment [4] was “inactive” in each case.

With `Cc1nc(Nc2cnn(C3CCNCC3)c2)nc2c1N(C)C(=O)c1cc3ccccc3cc1N2C`, the Potency result in experiment [1], in experiment [2], in experiment [3] and in experiment [4] was “inactive” in each case.

As for `Cc1nnc(C[C@@H]2C=C(c3ccc(Cl)cc3)c3ccccc3-n3c(C)nnc32)o1`, the Potency entry in experiment [1], in experiment [2], in experiment [3] and in experiment [4] was “inactive” each time.

Turning to `CC1OC(=O)C[C@@H]2C(C(=O)O)=CO[C@@H](O[C@H]3O[C@H](CO)[C@@H](O)[C@H](O)[C@H]3O)[C@H]12` (stereo partly specified), the Potency result in experiment [1], in experiment [2], in experiment [3] and in experiment [4] was “inactive” throughout.

`COc1ccc(NC(=O)c2ccc(C(=N)N(C)C)cc2)c(C(=O)Nc2ccc(Cl)cn2)c1`: the Potency result in experiment [1], in experiment [2], in experiment [3] and in experiment [4] was “inactive” in each case.

`CC(F)(F)CN1CCOc2c(nn(-c3ccccc3Cl)c2-c2ccc(Cl)cc2)C1=O`: the Potency result in experiment [1], in experiment [2], in experiment [3] and in experiment [4] was “inactive” throughout.

Consider `C=C(C(=O)OC)[C@@H]1CC=C2C=CC(=O)[C@H](C)[C@@]2(C)C1`, for which the Potency result in experiment [1], in experiment [2], in experiment [3] and in experiment [4] was “inactive” each time.

Take `Cc1ccc(-c2cn3c4c(sc3n2)CCCC4)cc1`: the Potency entry in experiment [1], in experiment [2] and in experiment [4] was “inactive” throughout. Further, in experiment [3], the Potency was 190 nM (active).

`CN(C)CCCn1cc(C2=C(c3c[nH]c4ccccc34)C(=O)NC2=O)c2ccccc21`: the Potency entry in experiment [1], in experiment [2] and in experiment [3] was “inactive” each time. Besides, the Potency in experiment [4] is 423 nM (active).

Take `CS(=O)(=O)Nc1ccc2oc3c(OC(F)F)ccc(C(=O)Nc4c(Cl)cncc4Cl)c3c2c1`: the Potency entry in experiment [1], in experiment [2], in experiment [3] and in experiment [4] was “inactive” throughout.

Regarding `COc1cc(-c2nc(N[C@H](CO)Cc3ccccc3)ccc2C(=O)NCCOc2ccccc2)cc(OC)c1OC`, the Potency entry in experiment [1], in experiment [2], in experiment [3], in experiment [4] and in experiment [5] was “inactive” each time.

As to `C#Cc1cccc(Nc2nc3cc(C(=O)O)ccc3c3cncnc23)c1`, the Potency result in experiment [1], in experiment [2], in experiment [3] and in experiment [4] was “inactive” each time.

As to `COc1nc2ccc(Br)cc2cc1[C@@H](c1ccccc1)[C@@](O)(CCN(C)C)c1cccc2ccccc12`, the Potency entry in experiment [1], in experiment [2], in experiment [3] and in experiment [4] was “inactive” in each case.

On to `CC(C)=CCC[C@](C)(O[C@@H]1O[C@H](CO[C@@H]2OC[C@@H](O)[C@H](O)[C@H]2O)[C@@H](O)[C@H](O)[C@H]1O)[C@H]1CC[C@]2(C)[C@@H]1[C@H](O)C[C@@H]1[C@@]3(C)CC[C@H](O[C@@H]4O[C@H](CO)[C@@H](O)[C@H](O)[C@H]4O)C(C)(C)[C@@H]3CC[C@]12C`, for which the Potency result in experiment [1], in experiment [2], in experiment [3], in experiment [4] and in experiment [5] was “inactive” in each case.

In the case of `O=C(O)c1ccc(N2C(=O)/C(=C/c3ccc(-c4ccc([N+](=O)[O-])cc4)o3)C=C2c2ccccc2)cc1`, the Potency entry in experiment [1], in experiment [2] and in experiment [3] was “inactive” in each case. Also, the Potency in experiment [4] was 423 nM (active).

As to `COc1cc(NC(=O)c2cc(C3CC3)on2)c(OC)cc1Cl`, the Potency entry in experiment [1], in experiment [2], in experiment [3], in experiment [4] and in experiment [5] was “inactive” each time.

`CN(C)CC1CCn2c(c(C3=C(c4cn(C)c5ccccc45)C(=O)NC3=O)c3ccccc32)C1` (stereo unspecified): the Potency entry in experiment [1], in experiment [2], in experiment [3] and in experiment [4] was “inactive” each time.

`CC(C)(Cc1nc(-c2ccc(O)cn2)no1)C(=O)NC1=C(C(=O)O)CCCC1`: the Potency entry in experiment [1], in experiment [2], in experiment [3] and in experiment [4] was “inactive” each time.

Turning to `C=C(C)C(=O)O[C@H]1[C@H]2C(=C)C(=O)O[C@@H]2C[C@@H](C)[C@@H]2O[C@@H]2C(=O)[C@](C)(O)[C@@H]1OC(=O)C(=C)C`, the Potency entry in experiment [1], in experiment [2], in experiment [3] and in experiment [4] was “inactive” in each case.

Turning to `CC(C)CCNC(=O)[C@H](CC(C)C)NC(=O)[C@H]1O[C@@H]1C(=O)O`, the Potency result in experiment [1], in experiment [2], in experiment [3] and in experiment [4] was “inactive” in each case.

As to `Cc1cc(NC(=O)c2cccc(NC(=O)/C=C/CN(C)C)c2)ccc1Nc1nccc(-c2cccnc2)n1`, the Potency entry in experiment [1], in experiment [2], in experiment [3] and in experiment [4] was “inactive” throughout.

As to `C=C1CC[C@@H]2[C@](C)(CO)[C@H](O)CC[C@@]2(C)[C@@H]1C/C=C1/C(=O)OCC1O` (stereo partly specified), the Potency entry in experiment [1], in experiment [2], in experiment [3] and in experiment [4] was “inactive” in each case.

For `Cn1c(=O)c(F)c(Nc2ccc(I)cc2F)c2c(=O)n(CC(O)CO)cnc21` (stereo unspecified), the Potency entry in experiment [1], in experiment [2], in experiment [3] and in experiment [4] was “inactive” throughout.

`Cc1nc2c(C(F)(F)F)cccc2nc1-c1ccc(-c2cccc(S(C)(=O)=O)c2)cc1`: the Potency entry in experiment [1], in experiment [2], in experiment [3] and in experiment [4] was “inactive” each time.
